# Paper PMC7862700, “An all-to-all approach to the identification of sequence-specific readers for epigenetic DNA modifications on cytosine”
# Tests used:
# Experiment in all cases: DAPPL (digital affinity profiling via proximity ligation, sequencing); 10 mM Tris-HCl pH 7.5, 50 mM NaCl, 1 mM DTT, 4% glycerol, room temperature, 30 min; GST-TFs on glutathione beads, 16-mer random dsDNA library, 0.1% formaldehyde crosslink after washing; high values mean tight binding
# FLI1 = molecular target: T1, FLI1 (Homo sapiens, UniProt Q01543 1-452); details: protein: recombinant; tags: N-terminal GST; dsDNA, one strand shown
# T1 sequence: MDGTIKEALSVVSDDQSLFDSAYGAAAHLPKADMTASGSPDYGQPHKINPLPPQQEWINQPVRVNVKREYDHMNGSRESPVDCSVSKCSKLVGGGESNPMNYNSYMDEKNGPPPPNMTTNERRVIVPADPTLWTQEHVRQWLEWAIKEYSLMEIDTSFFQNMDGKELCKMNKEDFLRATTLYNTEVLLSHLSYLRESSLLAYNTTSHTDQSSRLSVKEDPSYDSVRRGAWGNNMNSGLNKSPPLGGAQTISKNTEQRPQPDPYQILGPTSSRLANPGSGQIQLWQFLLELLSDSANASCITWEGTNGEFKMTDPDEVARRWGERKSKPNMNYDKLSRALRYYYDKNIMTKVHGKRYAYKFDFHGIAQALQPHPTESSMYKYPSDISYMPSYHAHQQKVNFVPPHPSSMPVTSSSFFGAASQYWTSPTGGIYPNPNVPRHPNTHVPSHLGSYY
# In short: (§1)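 A tag-only sample was pooled with DNA-barcoded human transcription factors that had been expressed in yeast as GST fusions and captured on glutathione beads. The pools were incubated for 30 min at room temperature with 200 nmole of a random double-stranded 16-mer DNA library in Tris/NaCl/DTT/glycerol buffer, then washed, crosslinked with 0.1% formaldehyde, proximity-ligated (BsaI/T4 ligase, 1 h, 37 °C), PCR-amplified and sequenced on an Illumina NextSeq500. Binding signal is each hexamer's read frequency for a factor divided by its frequency for the tag-only sample.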
# ELK1 = molecular target: T2, ELK1 (Homo sapiens, UniProt P19419 1-428); details: protein: recombinant; tags: N-terminal GST; dsDNA, one strand shown
# T2 sequence: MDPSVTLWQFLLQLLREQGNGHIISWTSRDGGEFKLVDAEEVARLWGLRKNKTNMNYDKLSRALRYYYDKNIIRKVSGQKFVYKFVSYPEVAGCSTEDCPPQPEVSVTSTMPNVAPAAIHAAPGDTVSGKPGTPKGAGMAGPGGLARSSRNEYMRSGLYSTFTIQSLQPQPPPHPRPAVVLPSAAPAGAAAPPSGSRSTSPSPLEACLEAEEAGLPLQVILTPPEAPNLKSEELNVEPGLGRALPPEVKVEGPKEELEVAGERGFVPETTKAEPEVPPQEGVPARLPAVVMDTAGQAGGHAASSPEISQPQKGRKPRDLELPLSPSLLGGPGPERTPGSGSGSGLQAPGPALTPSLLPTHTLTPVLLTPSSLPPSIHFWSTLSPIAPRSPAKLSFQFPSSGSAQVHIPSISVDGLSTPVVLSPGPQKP
# In short: as §1
# GABPA = molecular target: T3, GABPA (Homo sapiens, UniProt Q06546 1-454); details: protein: recombinant; tags: N-terminal GST; dsDNA, one strand shown
# T3 sequence: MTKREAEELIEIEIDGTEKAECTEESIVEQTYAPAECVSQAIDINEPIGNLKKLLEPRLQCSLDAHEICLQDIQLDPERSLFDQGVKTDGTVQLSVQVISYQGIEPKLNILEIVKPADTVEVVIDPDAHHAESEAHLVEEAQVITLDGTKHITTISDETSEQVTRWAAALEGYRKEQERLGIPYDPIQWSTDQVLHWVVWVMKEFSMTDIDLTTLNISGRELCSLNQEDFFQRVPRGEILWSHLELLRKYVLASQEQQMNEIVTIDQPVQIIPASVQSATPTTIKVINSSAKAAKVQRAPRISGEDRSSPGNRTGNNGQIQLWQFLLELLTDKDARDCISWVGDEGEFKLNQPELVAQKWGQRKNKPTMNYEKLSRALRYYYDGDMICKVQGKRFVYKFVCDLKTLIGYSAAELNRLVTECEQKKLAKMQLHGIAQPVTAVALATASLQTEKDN
# In short: as §1
# ERG = molecular target: T4, ERG (Homo sapiens, UniProt P11308 1-479); details: protein: recombinant; tags: N-terminal GST; dsDNA, one strand shown
# T4 sequence: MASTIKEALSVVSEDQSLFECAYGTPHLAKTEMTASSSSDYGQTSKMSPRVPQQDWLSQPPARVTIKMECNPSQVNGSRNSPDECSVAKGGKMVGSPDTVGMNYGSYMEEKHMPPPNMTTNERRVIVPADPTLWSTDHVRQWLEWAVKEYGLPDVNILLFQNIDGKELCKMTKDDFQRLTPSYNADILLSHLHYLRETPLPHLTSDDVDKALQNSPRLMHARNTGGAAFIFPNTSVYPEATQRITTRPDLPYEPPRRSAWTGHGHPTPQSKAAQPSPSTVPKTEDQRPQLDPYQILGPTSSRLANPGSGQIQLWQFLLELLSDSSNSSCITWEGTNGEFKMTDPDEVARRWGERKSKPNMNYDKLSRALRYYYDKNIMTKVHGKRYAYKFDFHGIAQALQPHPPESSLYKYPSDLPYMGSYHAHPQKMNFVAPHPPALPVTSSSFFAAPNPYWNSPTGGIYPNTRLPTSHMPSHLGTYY
# In short: as §1
# ELF1 = ELF1 (Homo sapiens, UniProt P32519 1-619); details: protein: recombinant; tags: N-terminal GST; dsDNA, one strand shown
# In short: as §1
# EHF = molecular target: T5, EHF (Homo sapiens, UniProt Q9NZC4 1-300); details: protein: recombinant; tags: N-terminal GST; dsDNA, one strand shown
# T5 sequence: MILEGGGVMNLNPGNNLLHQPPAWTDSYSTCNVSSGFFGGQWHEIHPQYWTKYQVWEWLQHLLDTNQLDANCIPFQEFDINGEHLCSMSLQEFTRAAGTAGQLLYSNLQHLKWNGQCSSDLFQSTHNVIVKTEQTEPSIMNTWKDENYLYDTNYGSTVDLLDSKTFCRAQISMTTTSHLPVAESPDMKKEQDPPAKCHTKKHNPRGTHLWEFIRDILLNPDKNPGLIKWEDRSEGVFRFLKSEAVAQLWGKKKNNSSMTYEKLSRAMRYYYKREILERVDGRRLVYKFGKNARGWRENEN
# In short: as §1
# SPI1 = SPI1 (Homo sapiens, UniProt P17947 1-270); details: protein: recombinant; tags: N-terminal GST; dsDNA, one strand shown
# In short: as §1
# SPIB = SPIB (Homo sapiens, UniProt Q01892 1-262); details: protein: recombinant; tags: N-terminal GST; dsDNA, one strand shown
# In short: as §1
# ELK3 = molecular target: T6, ELK3 (Homo sapiens, UniProt P41970 1-407); details: protein: recombinant; tags: N-terminal GST; dsDNA, one strand shown
# T6 sequence: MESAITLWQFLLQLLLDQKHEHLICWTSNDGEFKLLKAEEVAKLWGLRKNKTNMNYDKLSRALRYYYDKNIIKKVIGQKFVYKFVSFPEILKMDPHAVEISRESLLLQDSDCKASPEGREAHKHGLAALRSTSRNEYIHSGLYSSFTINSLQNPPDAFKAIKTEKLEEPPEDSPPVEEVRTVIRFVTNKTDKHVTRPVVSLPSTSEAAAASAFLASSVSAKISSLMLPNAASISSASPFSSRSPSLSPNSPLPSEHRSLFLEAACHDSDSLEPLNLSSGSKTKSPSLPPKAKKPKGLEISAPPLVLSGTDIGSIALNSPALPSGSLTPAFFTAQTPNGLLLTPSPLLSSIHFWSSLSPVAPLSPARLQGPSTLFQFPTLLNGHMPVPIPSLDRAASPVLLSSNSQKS
# In short: as §1
# FEV = molecular target: T7, FEV (Homo sapiens, UniProt Q99581 1-238); details: protein: recombinant; tags: N-terminal GST; dsDNA, one strand shown
# T7 sequence: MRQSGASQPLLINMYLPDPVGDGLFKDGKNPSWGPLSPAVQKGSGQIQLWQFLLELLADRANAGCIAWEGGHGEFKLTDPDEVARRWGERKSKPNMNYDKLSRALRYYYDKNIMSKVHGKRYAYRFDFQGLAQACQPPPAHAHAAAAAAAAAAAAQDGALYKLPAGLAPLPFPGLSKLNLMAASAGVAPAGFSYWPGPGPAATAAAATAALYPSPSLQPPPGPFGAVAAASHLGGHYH
# In short: as §1
# ETV5 = ETV5 (Homo sapiens, UniProt P41161 1-510); details: protein: recombinant; tags: N-terminal GST; dsDNA, one strand shown
# In short: as §1
# HSF1 = HSF1 (Homo sapiens, UniProt Q00613 1-529); details: protein: recombinant; tags: N-terminal GST; chain copies: 3; dsDNA, one strand shown
# In short: as §1
# SPIC = molecular target: T8, SPIC (Homo sapiens, UniProt Q8N5J4 1-248); details: protein: recombinant; tags: N-terminal GST; dsDNA, one strand shown
# T8 sequence: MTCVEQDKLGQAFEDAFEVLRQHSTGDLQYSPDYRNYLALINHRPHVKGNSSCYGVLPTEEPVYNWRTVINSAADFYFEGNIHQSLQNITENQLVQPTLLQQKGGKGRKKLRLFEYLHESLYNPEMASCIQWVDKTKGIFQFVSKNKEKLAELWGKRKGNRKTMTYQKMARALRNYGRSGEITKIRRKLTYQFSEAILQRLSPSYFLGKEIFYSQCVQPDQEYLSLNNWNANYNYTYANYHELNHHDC
# In short: as §1
# ELF4 = ELF4 (Homo sapiens, UniProt Q99607 1-663); details: protein: recombinant; tags: N-terminal GST; dsDNA, one strand shown
# In short: as §1
# ELK4 = molecular target: T9, ELK4 (Homo sapiens, UniProt P28324-2 1-405); details: protein: recombinant; tags: N-terminal GST; dsDNA, one strand shown
# T9 sequence: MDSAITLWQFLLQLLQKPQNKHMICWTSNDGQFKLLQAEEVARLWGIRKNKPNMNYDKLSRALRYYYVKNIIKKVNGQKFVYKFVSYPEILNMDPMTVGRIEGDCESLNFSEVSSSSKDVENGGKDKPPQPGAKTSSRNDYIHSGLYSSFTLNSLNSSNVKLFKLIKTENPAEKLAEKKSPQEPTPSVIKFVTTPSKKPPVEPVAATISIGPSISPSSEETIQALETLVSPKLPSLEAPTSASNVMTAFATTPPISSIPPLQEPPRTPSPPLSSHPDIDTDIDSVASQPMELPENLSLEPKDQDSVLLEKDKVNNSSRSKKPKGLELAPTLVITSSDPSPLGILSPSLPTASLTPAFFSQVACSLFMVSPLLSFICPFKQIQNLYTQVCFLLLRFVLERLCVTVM
# In short: as §1
# ETV2 = molecular target: T10, ETV2 (Homo sapiens, UniProt O00321 1-342); details: protein: recombinant; tags: N-terminal GST; dsDNA, one strand shown
# T10 sequence: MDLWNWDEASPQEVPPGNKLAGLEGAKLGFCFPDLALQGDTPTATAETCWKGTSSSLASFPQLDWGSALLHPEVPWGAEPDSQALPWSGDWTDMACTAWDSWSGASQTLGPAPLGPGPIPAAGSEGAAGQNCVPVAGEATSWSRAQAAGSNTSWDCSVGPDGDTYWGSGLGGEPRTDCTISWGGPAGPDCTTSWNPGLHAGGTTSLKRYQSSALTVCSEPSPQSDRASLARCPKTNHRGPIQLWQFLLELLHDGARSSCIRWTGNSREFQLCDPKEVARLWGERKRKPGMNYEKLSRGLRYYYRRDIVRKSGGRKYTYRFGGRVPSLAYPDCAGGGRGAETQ
# In short: as §1
# ELF3 = molecular target: T11, ELF3 (Homo sapiens, UniProt P78545 1-371); details: protein: recombinant; tags: N-terminal GST; dsDNA, one strand shown
# T11 sequence: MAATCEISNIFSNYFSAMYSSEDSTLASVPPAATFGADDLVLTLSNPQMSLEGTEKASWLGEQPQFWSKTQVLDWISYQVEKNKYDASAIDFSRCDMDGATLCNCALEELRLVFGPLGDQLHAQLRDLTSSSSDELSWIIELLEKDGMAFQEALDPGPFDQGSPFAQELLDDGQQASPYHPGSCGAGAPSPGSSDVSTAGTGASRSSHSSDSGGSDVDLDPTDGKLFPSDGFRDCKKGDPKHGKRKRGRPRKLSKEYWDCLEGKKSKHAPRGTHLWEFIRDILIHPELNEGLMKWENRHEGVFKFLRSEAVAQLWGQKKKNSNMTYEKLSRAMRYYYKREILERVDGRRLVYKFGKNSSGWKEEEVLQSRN
# In short: as §1
# CRX = CRX (Homo sapiens, UniProt O43186 1-299); details: protein: recombinant; tags: N-terminal GST; dsDNA, one strand shown
# In short: as §1
# ETV1 = ETV1 (Homo sapiens, UniProt P50549 1-477); details: protein: recombinant; tags: N-terminal GST; dsDNA, one strand shown
# In short: as §1
# Chain of CRX (O43186 whole entry): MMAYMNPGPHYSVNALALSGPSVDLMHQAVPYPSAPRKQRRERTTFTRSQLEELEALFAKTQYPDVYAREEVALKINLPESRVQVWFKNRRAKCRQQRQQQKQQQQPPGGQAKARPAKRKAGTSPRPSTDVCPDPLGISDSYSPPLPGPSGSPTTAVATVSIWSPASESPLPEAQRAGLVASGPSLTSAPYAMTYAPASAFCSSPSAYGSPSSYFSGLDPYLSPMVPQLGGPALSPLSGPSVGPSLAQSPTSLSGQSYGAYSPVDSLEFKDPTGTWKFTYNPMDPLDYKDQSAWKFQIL
# Chain of ETV1 (P50549 whole entry): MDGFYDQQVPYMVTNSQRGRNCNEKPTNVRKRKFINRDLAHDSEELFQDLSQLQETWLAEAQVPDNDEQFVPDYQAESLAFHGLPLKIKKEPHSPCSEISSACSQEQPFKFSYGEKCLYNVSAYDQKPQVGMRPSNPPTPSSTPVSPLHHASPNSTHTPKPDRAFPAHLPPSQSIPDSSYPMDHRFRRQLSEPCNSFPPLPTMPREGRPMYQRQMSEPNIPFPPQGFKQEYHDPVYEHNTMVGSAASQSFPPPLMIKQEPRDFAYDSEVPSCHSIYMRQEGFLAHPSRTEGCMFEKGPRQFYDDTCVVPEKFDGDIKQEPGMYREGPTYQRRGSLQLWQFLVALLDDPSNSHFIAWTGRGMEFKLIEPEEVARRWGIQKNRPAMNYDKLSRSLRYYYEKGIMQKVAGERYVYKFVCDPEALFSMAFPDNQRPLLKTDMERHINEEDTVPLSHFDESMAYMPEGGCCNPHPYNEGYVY
# Chain of HSF1 (Q00613 whole entry): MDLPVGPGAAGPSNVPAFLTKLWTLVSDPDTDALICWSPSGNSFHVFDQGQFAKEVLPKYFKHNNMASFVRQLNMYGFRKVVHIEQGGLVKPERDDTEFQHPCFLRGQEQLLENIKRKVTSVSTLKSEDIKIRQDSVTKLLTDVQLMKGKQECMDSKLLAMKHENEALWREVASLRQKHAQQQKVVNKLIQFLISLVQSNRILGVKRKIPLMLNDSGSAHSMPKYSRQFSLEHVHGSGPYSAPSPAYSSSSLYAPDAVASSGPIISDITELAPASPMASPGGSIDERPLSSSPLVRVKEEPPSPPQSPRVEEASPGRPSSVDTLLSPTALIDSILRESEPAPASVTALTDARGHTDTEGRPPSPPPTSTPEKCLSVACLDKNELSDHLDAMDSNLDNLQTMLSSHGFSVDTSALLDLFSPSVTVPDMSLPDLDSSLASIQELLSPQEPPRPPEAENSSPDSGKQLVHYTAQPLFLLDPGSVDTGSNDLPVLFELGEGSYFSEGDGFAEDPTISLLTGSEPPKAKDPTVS
# Chain of SPIB (Q01892 whole entry): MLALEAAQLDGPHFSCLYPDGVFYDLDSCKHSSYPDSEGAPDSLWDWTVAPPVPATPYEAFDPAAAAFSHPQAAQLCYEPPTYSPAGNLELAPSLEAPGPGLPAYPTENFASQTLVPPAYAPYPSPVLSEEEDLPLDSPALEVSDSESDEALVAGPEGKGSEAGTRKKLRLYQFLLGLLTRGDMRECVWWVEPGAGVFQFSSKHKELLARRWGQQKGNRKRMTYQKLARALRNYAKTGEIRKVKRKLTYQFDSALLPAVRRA
# Chain of ETV5 (P41161 whole entry): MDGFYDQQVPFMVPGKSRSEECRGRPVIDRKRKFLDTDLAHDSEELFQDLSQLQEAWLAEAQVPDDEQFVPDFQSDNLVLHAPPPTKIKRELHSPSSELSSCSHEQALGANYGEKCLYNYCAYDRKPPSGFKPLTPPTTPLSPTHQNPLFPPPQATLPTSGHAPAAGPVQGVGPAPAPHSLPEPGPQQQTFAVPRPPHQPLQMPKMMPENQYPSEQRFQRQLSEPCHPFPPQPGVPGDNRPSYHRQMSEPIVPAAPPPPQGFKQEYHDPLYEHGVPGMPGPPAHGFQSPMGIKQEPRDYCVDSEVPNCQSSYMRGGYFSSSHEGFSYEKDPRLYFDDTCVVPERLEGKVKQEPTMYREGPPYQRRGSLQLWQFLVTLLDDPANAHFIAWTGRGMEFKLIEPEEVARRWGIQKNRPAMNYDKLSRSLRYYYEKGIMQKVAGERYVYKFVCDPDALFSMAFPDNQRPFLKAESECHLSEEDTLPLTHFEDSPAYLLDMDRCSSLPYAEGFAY
# Chain of ELF4 (Q99607 whole entry): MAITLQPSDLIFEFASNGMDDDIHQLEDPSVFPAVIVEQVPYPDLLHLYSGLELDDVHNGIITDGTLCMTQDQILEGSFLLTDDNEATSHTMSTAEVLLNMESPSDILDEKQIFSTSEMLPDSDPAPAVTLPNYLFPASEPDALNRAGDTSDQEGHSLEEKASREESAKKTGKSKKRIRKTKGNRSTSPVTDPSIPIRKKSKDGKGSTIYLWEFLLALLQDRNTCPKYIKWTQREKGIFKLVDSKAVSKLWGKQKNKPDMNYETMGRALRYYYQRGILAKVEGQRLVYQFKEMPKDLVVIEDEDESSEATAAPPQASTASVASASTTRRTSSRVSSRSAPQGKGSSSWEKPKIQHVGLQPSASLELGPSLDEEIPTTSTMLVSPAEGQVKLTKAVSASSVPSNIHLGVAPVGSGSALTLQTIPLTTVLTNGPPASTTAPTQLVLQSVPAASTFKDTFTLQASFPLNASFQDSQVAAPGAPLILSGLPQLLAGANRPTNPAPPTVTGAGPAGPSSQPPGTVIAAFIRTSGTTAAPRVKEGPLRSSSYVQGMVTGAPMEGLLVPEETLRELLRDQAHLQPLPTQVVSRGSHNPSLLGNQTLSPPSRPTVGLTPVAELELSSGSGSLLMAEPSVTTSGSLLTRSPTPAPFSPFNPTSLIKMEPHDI
# Chain of ELF1 (P32519 whole entry): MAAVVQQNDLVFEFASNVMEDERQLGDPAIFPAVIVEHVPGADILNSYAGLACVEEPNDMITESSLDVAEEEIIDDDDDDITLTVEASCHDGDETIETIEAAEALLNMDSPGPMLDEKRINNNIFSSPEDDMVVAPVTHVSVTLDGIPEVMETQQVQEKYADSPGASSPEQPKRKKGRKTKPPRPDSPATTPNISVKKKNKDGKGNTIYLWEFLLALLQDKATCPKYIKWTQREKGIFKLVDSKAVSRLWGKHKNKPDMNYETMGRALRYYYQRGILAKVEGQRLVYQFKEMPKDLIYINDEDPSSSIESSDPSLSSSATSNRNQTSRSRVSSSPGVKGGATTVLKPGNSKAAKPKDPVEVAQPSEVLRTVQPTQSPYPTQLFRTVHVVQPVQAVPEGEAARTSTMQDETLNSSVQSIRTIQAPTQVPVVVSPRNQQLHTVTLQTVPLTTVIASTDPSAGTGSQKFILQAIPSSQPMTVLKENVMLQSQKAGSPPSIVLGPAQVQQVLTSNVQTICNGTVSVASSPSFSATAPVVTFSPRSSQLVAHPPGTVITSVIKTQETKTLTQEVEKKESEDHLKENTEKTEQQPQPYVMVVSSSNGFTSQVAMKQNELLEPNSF
sequence,measurement,setting,value
AAAGAT,binding signal,FLI1,"1.18 fold enrichment (6-mer frequency, TF over GST control)"
same,binding signal,ELK1,"1.21 fold enrichment (6-mer frequency, TF over GST control)"
same,binding signal,GABPA,"1.21 fold enrichment (6-mer frequency, TF over GST control)"
same,binding signal,ERG,"1.21 fold enrichment (6-mer frequency, TF over GST control)"
same,binding signal,ELF1,"1.26 fold enrichment (6-mer frequency, TF over GST control)"
same,binding signal,EHF,"1.18 fold enrichment (6-mer frequency, TF over GST control)"
same,binding signal,SPI1,"1.23 fold enrichment (6-mer frequency, TF over GST control)"
same,binding signal,SPIB,"1.3 fold enrichment (6-mer frequency, TF over GST control)"
same,binding signal,ELK3,"1.13 fold enrichment (6-mer frequency, TF over GST control)"
same,binding signal,FEV,"1.15 fold enrichment (6-mer frequency, TF over GST control)"
same,binding signal,ETV5,"1.25 fold enrichment (6-mer frequency, TF over GST control)"
same,binding signal,HSF1,"1.67 fold enrichment (6-mer frequency, TF over GST control)"
same,binding signal,SPIC,"1.22 fold enrichment (6-mer frequency, TF over GST control)"
same,binding signal,ELF4,"1.24 fold enrichment (6-mer frequency, TF over GST control)"
same,binding signal,ELK4,"1.24 fold enrichment (6-mer frequency, TF over GST control)"
same,binding signal,ETV2,"1.17 fold enrichment (6-mer frequency, TF over GST control)"
same,binding signal,ELF3,"1.16 fold enrichment (6-mer frequency, TF over GST control)"
same,binding signal,CRX,"1.75 fold enrichment (6-mer frequency, TF over GST control)"
same,binding signal,ETV1,"1.27 fold enrichment (6-mer frequency, TF over GST control)"
